Screening data as filed in PubChem.
In the library only some 2.7% were active in any assay of this set; here they are far more common.
PfGluPho inh = PfG6PD enzyme inhibitors, primary screen, biochemical, fluorescence intensity, uHTS; glucose-6-phosphate dehydrogenase-6-phosphogluconolactonase (Plasmodium falciparum 3D7); PfGluPho enzyme, NADPH resazurin-diaphorase fluorescence; inhibition, % at 20 µM; 0.78% of 350,000 active; AID 504690, 2011;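 active = inhibition reaching at least a set limit at 20 µM in the primary screen, cut at about 59% in these data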;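 also: 0% = DMSO wells with substrate and 100% = DMSO wells lacking glucose-6-phosphate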
FAS-TE inh = FAS thioesterase domain inhibitors, primary screen, biochemical, fluorescence intensity, uHTS | recombinant FAS-TE, OMFH fluorogenic substrate, fluorescence endpoint | Fatty acid synthase (Homo sapiens), P49327 | inhibition, % at 15 µM | 0.67% of 360,000 active;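 active = compounds whose normalised, plate-corrected inhibition of enzyme fluorescence in the single-dose primary screen is 50% or more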;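 also: 0% = DMSO with enzyme and 100% = substrate without enzyme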
Neddyl block = inhibitors of cullin neddylation, primary screen, biochemical, TR-FRET, uHTS, NAE and Ubc12. calls only at 25 µM. 0.58% of 360,000 active. AID 651699, 2012; in the data active = inhibition above about 36%
proKLK7 act = proKLK7 zymogen activators, primary screen, biochemical, fluorescence intensity; Kallikrein-7 (Homo sapiens), P49862; 0.9% of 370,000 active; activation, % at 7 µM; purified proKLK7, EDANS-DABCYL substrate fluorescence; 100% is mature enzyme control, 0% vehicle; AID 652039, 2013;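 active = activation above the mean of all tested compounds plus 3 SD, computed per campaign excluding outliers beyond control limits, cut at about 13% in these data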
Target sequence (P49862 whole entry, looked up): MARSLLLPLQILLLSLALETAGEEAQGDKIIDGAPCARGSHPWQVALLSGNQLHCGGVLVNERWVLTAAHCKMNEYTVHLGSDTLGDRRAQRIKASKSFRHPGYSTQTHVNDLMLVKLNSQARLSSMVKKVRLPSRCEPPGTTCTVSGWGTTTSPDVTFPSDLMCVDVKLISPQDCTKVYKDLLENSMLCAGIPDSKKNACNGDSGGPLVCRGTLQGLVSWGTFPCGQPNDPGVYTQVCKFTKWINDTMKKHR
Neddyl conf = blockade of NEDD8 conjugation to cullin – biochemical, TR-FRET, single concentration, confirmation. shares compounds with Neddyl block. TR-FRET cullin neddylation biochemical assay. calls only at 25 µM. 13% of 1,800 active; in the data active = inhibition above about 40%;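 also: neddylation substrate is the cullin 1 ring ligase complex with SKP2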
* = called active by the depositor; i = inactive; . = no result shown; + = active, no number.

SMILES | PfGluPho inh | FAS-TE inh | Neddyl block | proKLK7 act | Neddyl conf
CN(C)c1ccc2cc(S(=O)(=O)O)cc(O)c2c1 | 49.9 | -7.8 | . | -15.0 | .
Cc1ccc2oc(C(=O)N(Cc3ccccc3)C3CCS(=O)(=O)C3)c(C)c2c1 (stereo unspecified) | 2.1 | 19.1 | i | 1.0 | .
Cc1cccc(CNc2ncnc3ccc(-c4ccc5c(c4)OCCO5)cc23)c1 | -16.3 | 11.5 | + | -1.2 | i
Cn1c(SCc2ccccc2)nccc1=O | -12.1 | -0.7 | i | 0.2 | .
CC1CCCCC1NC(=O)COC(=O)/C=C/c1ccc2c(c1)OCO2 (stereo unspecified) | 10.6 | 5.2 | + | 0.2 | i
Cc1ccc(-n2c(SCC(=O)N/N=C/C=C\c3ccco3)nnc2-c2ccccc2)cc1 | . | . | . | 0.3 | .
O=C(Cn1nc(-c2ccco2)ccc1=O)Nc1ccc(Br)cc1 | -13.2 | -0.2 | + | 4.1 | .
CCCCCN1CCCCC(NC(=O)C(C)(C)C)C1=O (stereo unspecified) | . | . | . | 0.0 | .
COc1ccccc1C(=O)Nc1ccc2c(c1)nc1n2CCN(Cc2ccccc2)C1 | 3.2 | -2.5 | + | 0.8 | i
Cc1cc(=O)oc2c(C)c(OCC(=O)N(C)C)ccc12 | 3.6 | -5.1 | + | -0.5 | i
O=C(N/N=C/c1sc(N2CCOCC2)nc1-c1ccccc1)c1ccc(O)cc1 | 10.6 | 3.1 | + | 7.1 | +
Cc1ccc(NC(=O)COC(=O)c2cc(Cl)ccc2[N+](=O)[O-])c(C)c1 | 13.3 | 15.8 | i | 0.1 | .
Cc1cccc(C(=O)Nc2c(-c3ccc(C(F)(F)F)cc3)nc3ncccn23)c1 | . | . | . | -0.5 | .
Cc1cc(=O)oc2cc(OCC(=O)N3CC(=O)Nc4ccccc43)c(Cl)cc12 | -11.4 | 0.2 | + | 2.4 | i
O=C(Cc1ccccc1)NC1CCN(C(=O)c2ccc([N+](=O)[O-])cc2)CC1 | -11.5 | -2.1 | i | -0.8 | .
COc1ccc2c(c1)c(C(=O)CNc1nc(C)cs1)c(C)n2C | 8.7 | -6.3 | + | -0.8 | i
CCCCn1c2nc3ccccc3nc2c2c(=O)n(-c3ccccc3)cnc21 | -0.7 | 8.3 | + | -1.2 | i
Cc1cc(=O)oc2c(C)c(OCC(=O)N3CC[C@@]4(O)CCCC[C@H]4C3)ccc12 | -7.4 | 1.4 | + | -0.4 | i
COC(=O)[C@]12C[C@H](CC(=O)N3CCCC3)C(=O)N(CCC3=CCCCC3)C1=C[C@H](C(C)(C)C)O[C@@H]2C | . | . | . | -0.2 | .
CC(=O)Nc1cc(-c2ccsc2)cn2c(-c3ccc(F)cc3)cnc12 | . | 4.4 | + | -10.0 | i
COc1cc2nc(Nc3ccc(C)c(Cl)c3)nc(N)c2cc1OC | 33.9 | 2.4 | + | -2.0 | .
COc1cc(/C=C/C(=O)NCCN2CCOCC2)cc(OC)c1OC | -7.1 | -10.5 | + | 0.7 | i
NC(=O)C1CCN(c2nc(-c3ccc(Br)cc3)cs2)CC1 | 3.2 | -2.5 | i | -0.5 | .
NC(=O)c1cnn2c(-c3cccc(C(F)(F)F)c3)ccnc12 | 10.0 | -3.1 | + | 6.0 | i
CCOC(=O)c1ccc(NC(=O)CSc2nnc(SCc3cccc4ccccc34)s2)cc1 | . | . | . | -0.2 | .
SMILES | PfGluPho inh | FAS-TE inh | Neddyl block | proKLK7 act | Neddyl conf
CCOc1ccccc1CN1[C@@H](c2ccc(OC)cc2)CC(C(=O)OC)(C(=O)OC)[C@H]1c1ccccc1 | . | . | i | -0.5 | .
COCC1CCN(C(=O)c2cc(COc3ccc(F)cc3Cl)on2)C1 (stereo unspecified) | -0.1 | 1.1 | i | 0.2 | .
C=CC(=O)Nc1cccc(N(C)c2ccnc(Nc3ccc(N4CCN(C)CC4)cc3)n2)c1 | 66.3* | -8.8 | i | . | .
Cc1ccc(OC(C)C(=O)Nc2ccc(Cl)cn2)c([N+](=O)[O-])n1 (stereo unspecified) | 5.6 | 10.5 | i | 0.2 | .
COc1ccc(CNC(=O)CSc2cccc3cccnc23)cc1 | 1.1 | -4.8 | + | -0.7 | i
CCCCn1nnnc1C(C1CC1)N1CCN(C/C=C/c2ccccc2)CC1 (stereo unspecified) | . | -2.6 | i | -0.1 | .
Cc1ccc(C)c(S(=O)(=O)N2CCN(C(C(=O)Nc3ccc(F)cc3)c3ccccc3)CC2)c1 (stereo unspecified) | 1.7 | 25.2 | i | -0.2 | .
CCn1c(Cc2cccs2)nnc1SCC(=O)Nc1ccc(Cl)cc1C | . | . | . | 0.0 | .
O=C1CCC[C@@H]2[C@H](Cc3ccccc3)[C@@H](O)C[C@@H]3CCN1[C@@H]32 | -7.0 | -5.5 | i | 0.7 | .
O=C(O)c1cc(N2CCCCC2)nc2ccccc12 | -2.1 | -8.4 | + | 2.0 | +
Cc1ccc2nc(Cl)cc(=O)n2c1 | 12.2 | 0.3 | + | 8.5 | i
C=CCOc1ccccc1CNc1ccc2[nH]c(=O)[nH]c2c1 | 55.8 | -4.1 | + | 0.5 | i
CCCCN(C)C(=O)c1cc2cc3ccc(OC)cc3nc2o1 | -7.9 | 18.0 | + | 12.3 | +
COCCSc1nc(N)c2c3c(sc2n1)CN(C)CC3 | 8.6 | -2.5 | + | -1.8 | i
CCOC(=O)c1csc(NC(=O)C2CCCN(S(=O)(=O)c3ccc([N+](=O)[O-])cc3)C2)n1 (stereo unspecified) | . | . | . | -0.3 | .
O=C(O)c1cccc(-n2sc3ccccc3c2=O)c1 | 114.2* | -11.8 | i | 0.2 | .
O=C(OCc1cccc(Cl)c1)c1cc(S(=O)(=O)N2CCCCC2)ccc1N1CCOCC1 | 1.2 | 26.4 | i | -0.1 | .
Clc1cccc(N/N=C/c2ccc(N3CCOCC3)s2)c1 | 48.8 | 44.8 | + | 0.3 | i
COC(=O)c1ccccc1NC(=O)COC(=O)c1ccco1 | 0.1 | -5.2 | i | -0.5 | .
O=C(NC1CCCC1)c1cc2nc(-c3ccco3)cc(C(F)(F)F)n2n1 | -8.2 | -3.1 | + | 4.5 | i
CN(CCOc1ccc(Cl)cc1)C(=O)c1cc(-c2ccco2)nc2ccccc12 | 12.3 | 23.6 | + | -11.7 | .
COc1ccc(OC)c(NC=C2C(=O)OC(C)(C)OC2=O)c1 | 13.5 | -8.0 | i | -2.0 | .
CC(C)NC(=O)c1cc2nc(-c3ccco3)cc(C(F)(F)F)n2n1 | -7.3 | -8.2 | . | 12.5 | .
Cc1cn(-c2cccnc2)c(C)c1CNC[C@H]1O[C@@H](n2cnc3c(N)ncnc32)[C@H](O)[C@@H]1O | 21.2 | -8.5 | + | 0.8 | i
CCCNC(=O)c1cc2nc(-c3ccccc3)cc(C(F)(F)F)n2n1 | -11.3 | 0.5 | + | 1.1 | .
Clc1ccc(-c2nnc3n2N=C(c2ccc(-c4ccccc4)cc2)CS3)cc1 | . | . | . | 0.6 | .
O=C(N/N=C/c1ccc(N2CCOCC2)s1)c1ccccc1Br | 9.8 | -11.4 | i | -0.2 | .
CCOC(=O)c1sc2nccc(N(C)C)c2c1N=CNOCc1ccccc1 | 30.6 | 18.4 | + | -1.4 | i
O=C(NC1CCCCC1)c1cnn2c(C(F)(F)F)cc(-c3ccco3)nc12 | 11.1 | 12.5 | + | -1.4 | +
